Screens as filed in PubChem.
The list is not random: actives were taken first. Their share in the collection is about 12%.
SARS PLpro yeast: qHTS of Yeast-based Assay for SARS-CoV PLP; AID 485353, 2010; S. cerevisiae expressing SARS-CoV PLpro, growth rescue; Potency, µM (series often up to 32.9 µM), for inactives: at the top dose activity, positive = growth rescue, hits mostly activators; 330,000 compounds, 0.19% hits; calls by dose curve; note: 0% is about no effect; nearly all actives have a fitted effect of over 55% in size
AmpC detergent: qHTS Inhibitors of AmpC Beta-Lactamase (assay with detergent) | Potency, µM (top dose mostly 114 µM), for the others: at the top dose activity change, negative = inhibition, hits mostly inhibitors | AmpC hydrolysis of nitrocefin, absorbance 480 nm, 0.01% Triton | 370,000 compounds, 0.041% hits | P00811;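 note: 0% = no-compound wells and -100% = no-enzyme wells; nearly all actives have a fitted effect of over 25% in size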
Target sequence (P00811 whole entry, looked up): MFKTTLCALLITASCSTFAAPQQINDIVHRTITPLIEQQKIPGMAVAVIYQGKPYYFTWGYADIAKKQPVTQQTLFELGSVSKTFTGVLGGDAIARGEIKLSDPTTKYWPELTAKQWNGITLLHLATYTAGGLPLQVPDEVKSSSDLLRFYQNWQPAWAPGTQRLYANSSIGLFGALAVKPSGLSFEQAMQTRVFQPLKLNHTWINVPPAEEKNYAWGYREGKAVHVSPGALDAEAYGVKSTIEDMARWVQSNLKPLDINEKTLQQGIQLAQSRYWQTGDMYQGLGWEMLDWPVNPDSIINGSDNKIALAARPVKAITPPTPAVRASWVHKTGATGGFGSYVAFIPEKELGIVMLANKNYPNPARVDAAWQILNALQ
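20 mM phosphate pH 7.0 + 0.01% (detergent screen) or 0.0001% Triton X-100; 5.3 nM AmpC reagent; cpd preinc 15 min RT; nitrocefin (800 uM stock) to start; A480 q20 s × 4 min; Activity was normalised to no-enzyme and no-compound control wells.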
AmpC inh no detg: qHTS Inhibitors of AmpC Beta-Lactamase (assay without detergent). Potency, µM (titrated, usually from 57.1 µM), for the others: at the top dose activity change, negative = inhibition, hits mostly inhibitors. AmpC nitrocefin hydrolysis, absorbance 480 nm, 0.0001% Triton. AID 485341, 2010. 330,000 compounds, 0.52% hits;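 note: plate controls were no compound for no effect and no enzyme for full effect; nearly all actives have a fitted effect of over 20% in size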
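20 mM phosphate pH 7.0 + 0.01% (detergent screen) or 0.0001% Triton X-100; 5.3 nM AmpC reagent; cpd preinc 15 min RT; nitrocefin (800 uM stock) to start; A480 q20 s × 4 min; Activity was normalised to no-enzyme and no-compound control wells.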
Pf growth 48h: Primary qHTS for delayed death inhibitors of the malarial parasite plastid, 48 hour incubation. P. falciparum luciferase growth in erythrocytes, 48 h. 310,000 compounds, 5.9% hits. Potency, µM (doses to about 28.7 µM), for the others: at the top dose activity change, negative = inhibition, hits mostly inhibitors; note: % is set by controls: 0 for no effect and ±100 for the full control effect
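Luciferase-expressing P. falciparum in infected erythrocytes (2% hematocrit, 0.1% parasitemia final) in RPMI 1640/0.5% Albumax were exposed to compound for 48 hours at 37 C, 5% CO2; growth read as luminescence.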
Sm TGR block: qHTS Assay for the Inhibitors of Schistosoma Mansoni Peroxiredoxins. Schistosoma mansoni thioredoxin glutathione reductase (TGR), Q962Y6. purified TGR, DTNB reduction, TNB absorbance 405 nm. Potency, µM (doses to about 114 µM), without a hit: at the highest dose activity change, negative = inhibition, usual class: inhibitors. 360,000 compounds, 3% hits. AID 485364, 2010; note: % is set by controls: 0 for no effect and ±100 for the full control effect; nearly all actives have a fitted effect of over 60% in size
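TGR 20 nM + NADPH 100 uM (dispensed conc.), cpd preinc 15 min RT; start with NADPH (500 uM addition) then DTNB (15 mM addition). Kinetic TNB absorbance, 405 nm filter. Four-parameter Hill fit across titration.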
Pf growth 96h: Primary qHTS for delayed death inhibitors of the malarial parasite plastid, 96 hour incubation; P. falciparum luciferase reporter growth, 96 h; AID 504834, 2011; Potency, µM (titrated, usually from 28.7 µM), without a hit: top-dose activity change, negative = inhibition, hits mostly inhibitors; 320,000 compounds, 6.9% hits; note: % is set by controls: 0 for no effect and ±100 for the full control effect
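P. falciparum expressing integrated firefly luciferase grown in erythrocytes (2% hematocrit, 0.05% parasitemia final) with compounds for 96 hours at 37 C, 5% CO2. Growth inhibition read as loss of luminescence after adding luciferase detection reagent.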
An asterisk follows results filed as active; ? = inconclusive; / = no result given; [ ] = another dose, or the depositor's remark. Unless noted, calls come from the whole dose curve; as a rule, active = well fitted curve in the direction sought with a large enough effect; inconclusive = small, poorly fitted or top-dose-only effect, or another doubt; inactive = no such curve, though single readings can be large; an effect the other way counts as inactive or inconclusive. Potency is the fitted concentration of half-maximal effect.

SMILES	SARS PLpro yeast	AmpC detergent	AmpC inh no detg	Pf growth 48h	Sm TGR block	Pf growth 96h
COC(=O)C1=CN(Cc2ccccc2)C=C(C(=O)OC)C1c1ccc(O)c(OC)c1	4%	-9%	58%	13µM*	-14%	240%
CCCOc1ccc(Cl)cc1/C=C1/C(=O)ON=C1C	0%	-12%	-11%	-12%	14µM*	0%
CSc1ccc(C(=O)C2CCCN(C)C2)cc1 (stereo not drawn)	0%	3%	-11%	0%	0%	?
CCN(CC)S(=O)(=O)c1ccc2c(c1)c(=O)c(C(=O)N1CCN(c3ccccn3)CC1)cn2C	0%	-7%	62%	-7%	-1%	0.52µM*
CCCSc1ncc(Cl)c(C(=O)NCc2ccc(C)cc2)n1	/	-1%	/	/	-4%	/
COc1ccc(C(C)=O)c(Oc2ccc(S(=O)(=O)N3CCOCC3)cn2)c1	-1%	4%	13%	8.3µM*	-5%	?
Cc1ccc(-c2ccc(/C=N/NC(=O)c3ccccc3O)o2)cc1	-2%	-4%	-39%	0.59µM*	0%	0.83µM*
CN(C)c1ccc(C(CNS(=O)(=O)c2ccc(Br)cc2)N2CCOCC2)cc1 (stereo not drawn)	/	-1%	/	/	-14%	/
O=C(c1ccccc1)C1CN(Cc2ccccc2)CCC1(O)c1ccccc1 (stereo not drawn)	0%	1%	-17%	?	?	0%
Cc1c(Cl)cccc1NC(=O)CN1C(=O)COc2ccc(S(=O)(=O)N3CCOCC3)cc21	/	-5%	/	/	-1%	/
COc1ccc(C(c2nnnn2C(C)(C)C)N2CCN(C)CC2)cc1OC (stereo not drawn)	-1%	?	-1%	20%	-64%	1%
O=C(Nc1ccc(F)cc1)c1ccc(S(=O)(=O)N2CCCC2)cc1	-1%	0%	-34%	?	-9%	-4%
COCCn1c(=O)[nH]c2cc(C(=O)N3CCN(c4cccc(C(F)(F)F)c4)CC3)ccc2c1=O	1%	-4%	62%	?	2%	12µM*
Cc1cccn2c(=O)c(C=C(C#N)C#N)c(N3CCN(c4ccccc4)CC3)nc12	0%	-2%	-8%	?	1%	?
C=CCCC(=O)Nc1nc(C)c(-c2csc(Nc3ccccc3OC)n2)s1	-11%	5%	-36%	9.3µM*	-1%	17µM*
CC(C)(C)c1cccc(Cn2nnc3ccccc32)c1O	-2%	?	-14%	9.3µM*	-4%	?
Cc1cccc(Cn2nnc3ccccc32)c1O	1%	-1%	-22%	?	0%	?
COc1ccc(-c2cc(=O)c3c(OC)c(OC)c(OC)cc3o2)cc1	-1%	-4%	51%	?	-5%	12µM*
COc1cccc(C2=CC(c3ccccc3)n3ncnc3N2)c1 (stereo not drawn)	8%	-1%	-4%	?	14µM*	?
COc1ccc(CN(C)C(=O)C(Cc2ccccc2)NC(=O)c2ccccc2)c(OC)c1 (stereo not drawn)	-23%	-33%	-1%	10µM*	-4%	?
COc1ccc(NC2c3ccccc3C(=O)N2c2ccccn2)cc1 (stereo not drawn)	1%	0%	-4%	?	-6%	12µM*
COC(=O)c1cc2occc2n1Cc1nc(-c2cccc(Cl)c2)oc1C	-13%	18%	-12%	1%	-29%	?
O=C(O)C1=CC2c3ccccc3C1c1ccccc12	0%	1%	-5%	6%	0%	10µM*
Cc1[nH]c2ccccc2c1/C=N/Nc1nc(Nc2ccccc2)nc(N2CCOCC2)n1	-21%	-12%	1%	?	1%	?
CSc1cccc(NC(=S)N2CCC(N(C)C3CCCCC3C)CC2)c1 (stereo not drawn)	1%	4%	-19%	-30%	22µM*	-12%
SMILES	SARS PLpro yeast	AmpC detergent	AmpC inh no detg	Pf growth 48h	Sm TGR block	Pf growth 96h
CCc1nnc(SCc2nc(-c3ccc(OC)cc3)oc2C)c2cc3sccc3n12	/	1%	/	/	0%	/
CCOC(=O)c1ccc(NC(=O)c2c(-c3c(F)cccc3Cl)noc2C)cc1	/	6%	/	/	2%	/
COc1ccc(-n2c(C)c3c(OC)cccc(=O)c3c2C)cc1	-5%	-1%	-18%	?	5%	10µM*
O=C(Cn1nc(-c2ccc(Cl)cc2)c2ccccc2c1=O)Nc1cccc(C(F)(F)F)c1	/	-5%	/	/	2%	/
CSc1ccc(C(=O)C2CCCN(C(=O)c3nonc3C)C2)cc1 (stereo not drawn)	6%	-11%	68%	15µM*	14%	29%
CCCS(=O)(=O)c1c(S(=O)(=O)CCC)c2c(N)cccn2c1C(=O)c1ccc(OC)cc1	0%	-7%	8%	?	-36%	-1%
Cn1c2ccccc2c2c(C(=O)NCc3ccco3)cn(C3CCCCC3)c(=O)c21	-7%	-12%	4%	/	79µM*	?
CN(C(=O)C1=CC(c2ccc3c(c2)OCO3)=NS(=O)(=O)N1C)c1ccccc1	/	21%	/	/	-24%	/
Cc1cc(/C=C2\NC(=S)NC2=O)c(C)n1-c1cccnc1	-2%	7%	-17%	-15%	-10%	-17%
COc1ccc(OCC(=O)N2CCN(Cc3ccc4c(c3)OCO4)CC2)cc1	-1%	1%	98%	-12%	4%	-1%
CCC(=O)N(C1=C(NC(C)C)C(=O)c2ccccc2C1=O)C(C)C	-1%	6%	2%	0.13µM*	-32%	0.066µM*
COc1ccc(Cc2nnc(NC(=O)C3CC(=O)N(c4ccccc4)C3)s2)cc1OC (stereo not drawn)	-1%	5%	74%	0%	5%	2.9µM*
